# From the supplement of paper PMC10849652
# Targets with a hit are over-represented here; the source holds about 7,900 in all. About 0.6% of all pairs of compound and target were hits. A number with no mark means an inactive call.
# How the values were obtained:
# Assay in all cases: log2 fold change, soluble protein after heating vs DMSO (PISA); higher = thermal stabilisation; K562 cells, 10 uM, 30 min; active = over 0.2 and 3.5 SD of the protein, either way, in both replicates (recomputed)
# IRAK-1-4 Inhibitor I = compound: C1COCCN1CCN2C3=CC=CC=C3N=C2NC(=O)C4=CC(=CC=C4)[N+](=O)[O-] [IRAK-1-4 Inhibitor I]
# Method in brief: (§1)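 Thermal stability values are relative to control samples and come from duplicates. They are expressed as log2 fold changes. For measurement, K562 cells (2×10^6 cells/mL) received 10 μM compound for 30 min, and aliquots were heated for 3 min over 48°C-58°C, pooled, and extracted at 4°C in PBS with 0.5% NP-40. Soluble protein, the supernatant after 21,000xg for 90 min, was quantified by TMTpro 16plex LC-MS/MS with equalised channel sums.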
# ibrutinib = compound: C=CC(=O)N1CCC[C@@H](n2nc(-c3ccc(Oc4ccccc4)cc3)c3c(N)ncnc32)C1 [ibrutinib]
# Method in brief: as §1
# [1] = compound: CC(=O)c1cnc2ccc(-c3cc(Cl)c(O)c(Cl)c3)nc2c1N[C@H]1CC[C@H](CN(C)C)CC1
# Method in brief: as §1
# ralimetinib = compound: CC(C)(C)Cn1c(N)nc2ccc(-c3[nH]c(C(C)(C)C)nc3-c3ccc(F)cc3)nc21 [ralimetinib]
# Method in brief: as §1
# [2] = compound: CC(C)(O)CC(=O)NCCn1ccc2ncnc(Nc3ccc(Oc4cccc(C(F)(F)F)c4)c(Cl)c3)c21
# Method in brief: as §1
# [3] = compound: CC(C)C1=C2N=C(C=C(N2N=C1)NCC3=CC=CC=C3)NCCCCCCN
# Method in brief: as §1
# [4] = compound: CC(C)C[C@@H](C=O)NC(=O)[C@H](CC(C)C)NC(=O)[C@H](CC(C)C)NC(=O)OCc1ccccc1
# Method in brief: as §1
# pinometostat = compound: CC(C)N(C[C@H]1O[C@@H](n2cnc3c(N)ncnc32)[C@H](O)[C@@H]1O)[C@H]1C[C@@H](CCc2nc3cc(C(C)(C)C)ccc3[nH]2)C1 [pinometostat]
# Method in brief: as §1
# [5] = compound: CC1=C(C(CC(=O)N1)C2=CC=C(C=C2)C(F)(F)F)C(=O)NC3=C(C=C4C(=C3)C=NN4)F
# Method in brief: as §1
# [6] = compound: CC1=C(C2=C(C=C1)C(=O)C3=CC=CC=C3N2CCCN)C
# Method in brief: as §1
# Sequence of UniProt Q9BRA0 (Q9BRA0 whole entry, looked up): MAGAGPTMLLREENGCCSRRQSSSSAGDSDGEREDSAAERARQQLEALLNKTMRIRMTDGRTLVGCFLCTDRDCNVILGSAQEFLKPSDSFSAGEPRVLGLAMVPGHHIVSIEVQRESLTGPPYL
# Sequence of UniProt P04181 (P04181 whole entry, looked up): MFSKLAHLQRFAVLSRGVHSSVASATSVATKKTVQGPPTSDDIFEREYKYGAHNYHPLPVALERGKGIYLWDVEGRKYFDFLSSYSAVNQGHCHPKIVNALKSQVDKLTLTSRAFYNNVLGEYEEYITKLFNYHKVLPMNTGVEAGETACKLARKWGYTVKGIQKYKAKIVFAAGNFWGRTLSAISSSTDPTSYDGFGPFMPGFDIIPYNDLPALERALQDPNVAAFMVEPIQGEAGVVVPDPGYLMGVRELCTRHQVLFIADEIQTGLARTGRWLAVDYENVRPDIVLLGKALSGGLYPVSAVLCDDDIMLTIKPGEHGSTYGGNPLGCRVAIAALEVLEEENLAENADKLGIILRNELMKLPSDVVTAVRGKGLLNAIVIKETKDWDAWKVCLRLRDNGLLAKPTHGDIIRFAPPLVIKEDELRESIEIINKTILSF
# Sequence of UniProt Q9H3L0 (Q9H3L0 whole entry, looked up): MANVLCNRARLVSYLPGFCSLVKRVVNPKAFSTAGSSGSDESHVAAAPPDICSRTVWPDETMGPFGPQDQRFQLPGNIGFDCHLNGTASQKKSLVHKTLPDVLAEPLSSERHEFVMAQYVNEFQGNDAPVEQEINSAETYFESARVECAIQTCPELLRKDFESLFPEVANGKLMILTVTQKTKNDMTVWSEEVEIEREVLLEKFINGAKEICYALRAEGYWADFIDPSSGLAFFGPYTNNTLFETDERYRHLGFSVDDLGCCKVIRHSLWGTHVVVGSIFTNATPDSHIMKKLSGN
# Sequence of UniProt Q9Y5B8 (Q9Y5B8 whole entry, looked up): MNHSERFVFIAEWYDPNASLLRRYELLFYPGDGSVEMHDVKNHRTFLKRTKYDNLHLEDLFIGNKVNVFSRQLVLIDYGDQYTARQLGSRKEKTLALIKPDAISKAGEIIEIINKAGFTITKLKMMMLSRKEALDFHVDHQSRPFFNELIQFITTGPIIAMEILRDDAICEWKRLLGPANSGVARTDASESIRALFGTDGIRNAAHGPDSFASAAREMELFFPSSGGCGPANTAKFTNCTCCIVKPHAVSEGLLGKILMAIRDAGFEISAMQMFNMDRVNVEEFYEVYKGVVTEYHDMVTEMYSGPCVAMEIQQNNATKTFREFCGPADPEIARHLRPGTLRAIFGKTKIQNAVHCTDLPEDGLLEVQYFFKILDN
# Sequence of UniProt Q8N6M0 (Q8N6M0 whole entry, looked up): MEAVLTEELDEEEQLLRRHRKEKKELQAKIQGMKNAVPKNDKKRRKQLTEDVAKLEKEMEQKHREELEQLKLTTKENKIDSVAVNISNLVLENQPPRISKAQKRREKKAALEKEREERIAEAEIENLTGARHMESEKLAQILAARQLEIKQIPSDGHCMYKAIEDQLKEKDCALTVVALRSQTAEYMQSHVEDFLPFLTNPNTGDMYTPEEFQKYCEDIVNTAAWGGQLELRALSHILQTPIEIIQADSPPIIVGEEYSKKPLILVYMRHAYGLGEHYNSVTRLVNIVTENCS
# Sequence of UniProt Q8WUY8 (Q8WUY8 whole entry, looked up): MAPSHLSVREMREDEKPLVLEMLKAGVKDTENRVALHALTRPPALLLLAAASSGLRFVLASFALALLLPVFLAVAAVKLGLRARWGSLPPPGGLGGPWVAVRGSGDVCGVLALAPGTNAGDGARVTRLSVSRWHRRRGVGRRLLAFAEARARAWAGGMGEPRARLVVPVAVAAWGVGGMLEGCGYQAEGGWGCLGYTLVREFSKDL
# Sequence of UniProt Q14978 (Q14978 whole entry, looked up): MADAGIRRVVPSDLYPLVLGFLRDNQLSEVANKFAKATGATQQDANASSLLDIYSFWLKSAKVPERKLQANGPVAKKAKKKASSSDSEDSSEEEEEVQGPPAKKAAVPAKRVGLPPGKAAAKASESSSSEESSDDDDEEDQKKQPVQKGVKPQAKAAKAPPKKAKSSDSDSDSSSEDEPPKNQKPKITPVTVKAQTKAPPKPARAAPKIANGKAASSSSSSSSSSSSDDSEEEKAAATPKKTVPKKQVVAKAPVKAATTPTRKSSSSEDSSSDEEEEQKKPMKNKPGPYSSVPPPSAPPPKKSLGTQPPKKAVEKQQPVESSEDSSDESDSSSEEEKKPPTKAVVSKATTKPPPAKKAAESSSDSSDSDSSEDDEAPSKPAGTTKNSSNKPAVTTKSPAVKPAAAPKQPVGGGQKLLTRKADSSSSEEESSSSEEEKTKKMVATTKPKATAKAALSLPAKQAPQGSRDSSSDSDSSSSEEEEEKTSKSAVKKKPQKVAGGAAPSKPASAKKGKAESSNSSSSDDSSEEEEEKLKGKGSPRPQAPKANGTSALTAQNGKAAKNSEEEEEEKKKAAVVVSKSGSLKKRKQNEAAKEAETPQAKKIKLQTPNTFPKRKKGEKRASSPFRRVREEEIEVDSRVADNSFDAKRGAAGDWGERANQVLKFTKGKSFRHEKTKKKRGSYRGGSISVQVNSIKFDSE
# Sequence of UniProt Q14980 (Q14980 whole entry, looked up): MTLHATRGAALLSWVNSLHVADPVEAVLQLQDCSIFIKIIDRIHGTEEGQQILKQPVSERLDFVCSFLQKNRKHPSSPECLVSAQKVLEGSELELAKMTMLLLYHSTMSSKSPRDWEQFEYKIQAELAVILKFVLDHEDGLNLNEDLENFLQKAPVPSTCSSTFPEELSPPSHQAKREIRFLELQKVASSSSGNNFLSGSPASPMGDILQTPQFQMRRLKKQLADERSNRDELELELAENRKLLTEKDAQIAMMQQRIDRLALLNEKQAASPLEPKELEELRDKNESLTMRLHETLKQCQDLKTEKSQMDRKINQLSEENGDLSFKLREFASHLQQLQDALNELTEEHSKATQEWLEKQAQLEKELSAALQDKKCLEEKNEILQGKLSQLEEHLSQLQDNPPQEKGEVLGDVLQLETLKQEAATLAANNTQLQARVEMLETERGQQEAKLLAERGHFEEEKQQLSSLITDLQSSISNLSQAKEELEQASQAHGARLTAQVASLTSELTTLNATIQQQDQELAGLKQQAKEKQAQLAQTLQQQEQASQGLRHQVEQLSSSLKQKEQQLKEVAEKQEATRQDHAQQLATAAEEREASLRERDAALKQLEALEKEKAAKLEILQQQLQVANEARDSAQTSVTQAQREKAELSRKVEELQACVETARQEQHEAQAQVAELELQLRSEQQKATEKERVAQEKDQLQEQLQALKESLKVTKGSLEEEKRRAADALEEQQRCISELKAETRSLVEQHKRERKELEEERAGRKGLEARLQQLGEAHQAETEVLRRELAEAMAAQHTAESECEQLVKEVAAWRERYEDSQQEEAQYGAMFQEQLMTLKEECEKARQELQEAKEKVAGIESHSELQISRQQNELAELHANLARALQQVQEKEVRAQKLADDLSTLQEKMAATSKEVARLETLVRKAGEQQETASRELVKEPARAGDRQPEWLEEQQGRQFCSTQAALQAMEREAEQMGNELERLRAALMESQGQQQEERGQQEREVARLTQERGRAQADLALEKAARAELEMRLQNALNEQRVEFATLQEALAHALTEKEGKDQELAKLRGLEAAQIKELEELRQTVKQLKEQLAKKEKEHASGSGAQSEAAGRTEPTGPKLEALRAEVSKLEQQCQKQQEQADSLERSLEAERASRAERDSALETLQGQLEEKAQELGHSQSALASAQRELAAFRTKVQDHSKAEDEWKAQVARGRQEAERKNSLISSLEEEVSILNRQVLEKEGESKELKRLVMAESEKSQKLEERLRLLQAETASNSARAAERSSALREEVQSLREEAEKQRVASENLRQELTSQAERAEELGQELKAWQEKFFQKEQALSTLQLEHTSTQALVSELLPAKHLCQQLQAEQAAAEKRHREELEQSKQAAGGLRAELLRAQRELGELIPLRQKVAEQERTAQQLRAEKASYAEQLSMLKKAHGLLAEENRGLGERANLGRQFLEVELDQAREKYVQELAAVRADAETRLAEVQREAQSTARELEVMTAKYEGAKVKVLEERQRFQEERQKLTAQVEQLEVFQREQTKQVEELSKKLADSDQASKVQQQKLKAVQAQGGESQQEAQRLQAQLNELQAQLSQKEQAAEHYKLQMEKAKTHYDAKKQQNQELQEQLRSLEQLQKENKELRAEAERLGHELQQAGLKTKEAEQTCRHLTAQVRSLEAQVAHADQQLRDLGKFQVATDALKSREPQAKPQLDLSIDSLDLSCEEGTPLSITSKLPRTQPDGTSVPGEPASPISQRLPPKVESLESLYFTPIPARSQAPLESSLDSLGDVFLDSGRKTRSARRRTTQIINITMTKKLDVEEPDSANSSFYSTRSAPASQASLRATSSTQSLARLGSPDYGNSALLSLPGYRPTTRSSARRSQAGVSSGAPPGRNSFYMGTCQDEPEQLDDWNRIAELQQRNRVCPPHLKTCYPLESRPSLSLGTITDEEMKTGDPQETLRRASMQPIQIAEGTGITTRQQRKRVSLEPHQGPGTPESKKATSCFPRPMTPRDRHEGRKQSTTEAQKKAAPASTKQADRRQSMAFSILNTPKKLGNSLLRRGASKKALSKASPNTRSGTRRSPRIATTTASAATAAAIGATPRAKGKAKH
# Sequence of UniProt Q9BT67 (Q9BT67 whole entry, looked up): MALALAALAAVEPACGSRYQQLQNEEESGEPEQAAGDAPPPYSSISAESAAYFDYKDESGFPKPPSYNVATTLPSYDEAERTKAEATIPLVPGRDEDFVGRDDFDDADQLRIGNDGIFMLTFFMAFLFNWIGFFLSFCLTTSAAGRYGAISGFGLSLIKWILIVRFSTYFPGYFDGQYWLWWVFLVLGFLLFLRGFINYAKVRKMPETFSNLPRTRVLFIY
# Sequence of UniProt P25208 (P25208 whole entry, looked up): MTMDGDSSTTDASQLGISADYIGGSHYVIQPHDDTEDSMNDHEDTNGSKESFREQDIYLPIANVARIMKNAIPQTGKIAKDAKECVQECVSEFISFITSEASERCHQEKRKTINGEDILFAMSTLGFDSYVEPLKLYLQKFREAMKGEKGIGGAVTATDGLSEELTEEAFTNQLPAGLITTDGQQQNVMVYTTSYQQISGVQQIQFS
Target,log2 fold change (IRAK-1-4 Inhibitor I),log2 fold change (ibrutinib),log2 fold change [1],log2 fold change (ralimetinib),log2 fold change [2],log2 fold change [3],log2 fold change [4],log2 fold change (pinometostat),log2 fold change [5],log2 fold change [6]
MRPS6 (UniProt P82932),-0.193,-0.007,-0.079,0.012,-0.158,-0.003,-0.009,-0.007,0.003,-0.139
OAT (UniProt P04181),0.044,-0.006,-0.044,-0.053,-0.113,-0.245 (active),0.007,-0.027,-0.006,-0.007
OSTM1 (UniProt Q86WC4),0.05,-0.006,0.013,0.042,-0.081,-0.041,0.079,-0.056,0.015,-0.024
PAFAH1B3 (UniProt Q15102),-0.041,0.008,-0.119,0.009,-0.137,-0.055,-0.078,0.023,0,0.305 (active)
NAA38 isoform 2 (UniProt Q9BRA0),0.047,-0.021,-0.034,0.02,-0.095,-0.397 (active),-0.001,0.035,0.051,-0.01
NPM3 (UniProt O75607),-0.057,-0.016,-0.004,0.045,–,0.078,0.053,0.052,0.088,-0.521 (active)
NOL11 (UniProt Q9H8H0),0.036,0.031,0.002,-0.028,0.037,0.21,-0.017,-0.014,-0.002,0.304 (active)
"NA, A0A2R8Y3M9",0.087,0.215,-0.207,-0.08,–,–,0.056,-0.001,0.253,–
OPA1 isoform 2 (UniProt O60313),-0.008,-0.009,-0.05,0.043,-0.201,-0.375 (active),0.004,0.03,-0.006,0.1
MMADHC (UniProt Q9H3L0),0.014,-0.056,-0.011,0.073,–,0.039,0.076,0.182,-0.118,-0.137
ORC5 (UniProt O43913),0.024,-0.014,-0.306,0.015,–,-0.134,0.005,0.128,-0.005,0.08
NOLC1 isoform 2 (UniProt Q14978),-0.057,-0.089,-0.305 (active),0.041,0.021,-0.015,-0.086,-0.011,-0.023,-1.4 (active)
OXSM (UniProt Q9NWU1),0.032,0.064,0.017,0.008,0.031,0.041,-0.025,-0.067,-0.023,-0.011
NELFCD (UniProt Q8IXH7),-0.038,-0.18,-0.04,–,-0.394,0.101,–,0.017,-0.036,–
NCAPH (UniProt Q15003),-0.124,-0.045,0.097,0.007,-0.094,-0.023,0.02,0.08,0.017,-0.006
OTULIN (UniProt Q96BN8),0.021,-0.025,-0.003,-0.01,-0.059,-0.362 (active),0.024,0.034,-0.02,0.008

Target,log2 fold change (IRAK-1-4 Inhibitor I),log2 fold change (ibrutinib),log2 fold change [1],log2 fold change (ralimetinib),log2 fold change [2],log2 fold change [3],log2 fold change [4],log2 fold change (pinometostat),log2 fold change [5],log2 fold change [6]
NAGPA (UniProt Q9UK23),-0.078,0.228,-0.014,–,0.03,0.112,–,0.052,0.083,-0.062
PAFAH2 (UniProt Q99487),0.106,0.048,-0.012,-0.033,–,0.025,0.007,-0.011,–,0.02
MRPS31 (UniProt Q92665),-0.057,0.014,-0.073,-0.005,-0.032,-0.086,0.057,0.034,0.026,-0.14
NUMA1 (UniProt Q14980),-0.107,-0.051,-0.123,0.149,0.073,-0.173,-0.02,0.202,-0.018,-0.58 (active)
NME7 (UniProt Q9Y5B8),0.056,-0.054,-0.038,0.095,-0.116,-0.066,0.059,0.065,–,-0.086
NACC1 (UniProt Q96RE7),-0.026,-0.048,-0.109,-0.017,-0.058,-0.352 (active),-0.014,-0.015,0.034,-0.193
NAT14 (UniProt Q8WUY8),-0.061,0.019,-0.033,-0.028,-0.257,-0.185,0.027,-0.074,0.022,-0.187
NFYB (UniProt P25208),0.07,-0.051,0.019,0.016,–,0.054,-0.007,-0.043,0.026,0.411 (active)
MT-ND2 (UniProt P03891),-0.021,-0.042,-0.171,-0.119,–,-0.221,-0.089,-0.075,-0.076,0.113
OSBPL8 (UniProt Q9BZF1),-0.148,-0.042,-0.204,0.199,-0.019,-0.378,0.046,0.201,-0.076,0.045
NDFIP1 (UniProt Q9BT67),-0.135,-0.083,0.146,0.084,-0.401,-1.2 (active),0.302,0.048,0.241,0.152
MRPS26 (UniProt Q9BYN8),-0.09,0.008,0.007,-0.049,-0.143,0.03,0.137,0.037,–,-0.133
MT-ATP6 (UniProt P00846),0,-0.68,-0.178,-0.178,-0.033,-0.06,-0.165,-0.162,-0.218,-0.072
MINK1 (UniProt Q8N4C8),-0.018,0.038,-0.715 (active),-0.081,0.053,0.021,0.044,0.049,-0.017,0.061
OTUD6B (UniProt Q8N6M0),-0.046,-0.017,-0.02,0.036,-0.049,-0.269 (active),0.029,0.053,0.078,-0.015
